The values below come from PubChem BioAssay (Tox21).

Assay [1] is described as follows: A CellTox Green Cytotoxicity Assay to monitor cytotoxicity in HEK293 cells - 40 hour (AID 1224871). Also: nearly all actives have a fitted effect of over 45% in size. Also: potency is read from the fitted curve at half-maximal effect. Summed up: (§1)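 Nonlytic real-time cytotoxicity: HEK293 + CellTox Green reagent plated, 5 h preincubation, pintool compound addition (23 nL in DMSO), 37 C for 40 h, fluorescence measured at successive time points.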
Assay [2] can be described thus: qHTS RealTime-Glo MT Cell Viability Assay in HEK293 cells - 16 hour (AID 1224872). Also: nearly all actives have a fitted effect of over 50% in size. Also: potency is read from the fitted curve at half-maximal effect. An outline of the steps: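 HEK293 cells were seeded at 600 cells/well together with NanoLuc luciferase and cell-permeant prosubstrate, preincubated 5 h at 37 C/5% CO2, then given compound in DMSO by pintool. Luminescence from viable-cell prosubstrate reduction was read repeatedly over 40 h.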
(In general: qHTS replaces the single test concentration by a dilution series.)

Assay [3] in a line: qHTS RealTime-Glo MT Cell Viability Assay in HEK293 cells - 40 hour (AID 1224874). Also: nearly all actives have a fitted effect of over 50% in size. Also: potency is read from the fitted curve at half-maximal effect. The settings on record: RealTime-Glo luminescence; max response: stronger effect = lower value. Summed up:
(§2)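 Cells were seeded together with NanoLuc luciferase and a prosubstrate that viable cells reduce to a luciferase substrate. After a 5 h incubation at 37 C/5% CO2, compounds were added and luminescence was measured repeatedly during 40 h of treatment.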

The nature of assay [4]: A CellTox Green Cytotoxicity Assay to monitor cytotoxicity in HEK293 cells - 24 hour (AID 1224875). Also: nearly all actives have a fitted effect of over 45% in size. Also: potency is read from the fitted curve at half-maximal effect. Summed up: as §1
Assay [5] can be described thus: A CellTox Green Cytotoxicity Assay to monitor cytotoxicity in HepG2 cells - 16 hour (AID 1224876). Also: nearly all actives have a fitted effect of over 45% in size. Also: potency is read from the fitted curve at half-maximal effect. An outline of the steps:
(§3)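 Read-out is fluorescence of a cyanine dye excluded from live cells that stains DNA of dead HepG2 cells, with signal proportional to cytotoxicity. Plates were read at 0, 8, 16, 24, 32 and 40 h after compound addition.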

A short description of assay [6]: qHTS RealTime-Glo MT Cell Viability Assay in HepG2 cells - 32 hour (AID 1224877). Also: nearly all actives have a fitted effect of over 55% in size. Also: potency is read from the fitted curve at half-maximal effect. An outline of the steps:
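HepG2 cells were seeded at 600 cells/well together with NanoLuc luciferase and a cell-permeant prosubstrate, preincubated 5 h at 37 C/5% CO2, then pin-dosed with compounds in DMSO. Nonlytic luminescence from viable cells was read at each time point.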

Assay [7] can be described thus: A CellTox Green Cytotoxicity Assay to monitor cytotoxicity in HepG2 cells - 24 hour (AID 1224878). Also: nearly all actives have a fitted effect of over 45% in size. Also: potency is read from the fitted curve at half-maximal effect. Summed up: as §3
Assay [8] can be described thus: A CellTox Green Cytotoxicity Assay to monitor cytotoxicity in HepG2 cells - 40 hour (AID 1224879). Also: nearly all actives have a fitted effect of over 40% in size. Also: potency is read from the fitted curve at half-maximal effect. Summed up: as §3
The nature of assay [9]: qHTS RealTime-Glo MT Cell Viability Assay in HEK293 cells - 0 hour (AID 1224880). Summed up:
as §2

Assay [10] is described as follows: qHTS RealTime-Glo MT Cell Viability Assay in HepG2 cells - 8 hour (AID 1224873). Also: nearly all actives have a fitted effect of over 55% in size. An outline of the steps:
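Real-time viability: cells seeded at 600 per well together with NanoLuc and cell-permeant prosubstrate, compounds added after 5 h incubation. Luminescence tracked at 0, 8, 16, 24, 32 and 40 h of exposure.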

Structures are written as SMILES. “And” between values parts separate entries of the source, which are not always exact repeats. Equal entries are not always repeated. Inconclusive results are not listed. Where a structure was tested more than once in an assay, its records may differ in their call. The source made the active and inactive calls. Calls follow the shape of the dose curve; as a rule, active = well fitted curve in the direction sought with a large enough effect in the repeat runs; inconclusive = weak or mixed curves; inactive = no such curve, though single readings can be large; an effect the other way counts as inactive or inconclusive.
% is scaled to controls: 0 for no effect and ±100 for the full control effect.

As to `CNC(=S)S`, the Potency result in assay [1], in assay [2], in assay [4], in assay [5], in assay [6] and in assay [7] was “inactive” in each case. The Potency entry in [8] and in assay [9] was “inactive” throughout. Also, in [3], the max response was 24.9% (inactive) and 0.0192% (inactive).
Regarding `N#Cc1nn(-c2c(Cl)cc(C(F)(F)F)cc2Cl)c(N)c1S(=O)C(F)(F)F` (centres undefined), the Potency result in assay [1], in assay [10], in assay [4], in assay [5], in [7] and in assay [8] was “inactive” throughout. Besides, the Potency entry in assay [9] was “inactive”. For the same molecule, the Potency in assay [2] is 22 µM (active) and 21.3 µM (active); in [3], 24.7 µM (active).
For the molecule `Cn1c(-c2ccccc2)cc(-c2ccccc2)[n+]1C`, the Potency entry in assay [1], in assay [10], in assay [4], in assay [5], in [6] and in [8] was “inactive” each time. In addition, the Potency entry in assay [9] was “inactive”. Besides, the Potency in assay [3] was 9.75 µM (active) and 21.9 µM (active).
Regarding `CC(C)(O)C(=O)Nc1ccc([N+](=O)[O-])c(C(F)(F)F)c1`, the Potency entry in assay [1], in assay [4], in assay [5], in [8] and in assay [9] was “inactive” in each case. For the same molecule, the Potency in assay [2] was 25.1 µM (active) and 25.3 µM (active); in [3], 22.3 µM (active) and 17.9 µM (active).
Consider `Clc1cccc(C(Cl)(Cl)Cl)n1`, for which the Potency entry in assay [2], in assay [10], in assay [4], in [6] and in assay [9] was “inactive” each time. For the same molecule, the max response in [3] was 2.13% (inactive) and -1.58% (inactive).
Regarding `c1ccc(C2CO2)cc1` (centres undefined), the Potency entry in assay [1], in [2], in assay [4], in assay [5], in [7] and in [8] was “inactive” each time. Moreover, the Potency entry in assay [9] is “inactive”. For the same molecule, the max response in [3] is -2.54% (inactive) and -3.91% (inactive).
As for `[Cl-].[Cl-].[Cl-].[Fe+3]`, the Potency result in assay [1], in [2], in [4], in assay [5], in assay [6] and in assay [8] was “inactive” throughout. The Potency entry in [9] was “inactive”. The max response in assay [3] was 0.374% (inactive).
`Oc1ccc(Cl)cc1Cc1ccccc1`: the Potency was 11 µM (active) and 21.3 µM (active) in assay [1]; 21.9 µM (active) and 17.6 µM (active) in [2]; 21.9 µM (active) and 27.9 µM (active) in assay [3]; 8.71 µM (active) in assay [4]; “inactive and 33.1 µM (active)” in assay [5]; “inactive and 49.6 µM (active)” in assay [6]. Also, in assay [8], the Potency entry is “inactive and 19.7 µM (active)”. The Potency result in assay [9] was “inactive”.
As for `ClC(Cl)(Cl)Br`, the Potency entry in assay [1], in [2], in assay [4], in assay [5], in [6] and in assay [8] was “inactive” in each case. The Potency result in assay [9] is “inactive”. Moreover, the max response in [3] is -0.387% (inactive) and 6.81% (inactive).
As for `COc1ccc(C=O)cc1OC`, the Potency result in [1], in assay [2], in [4], in [5], in [6] and in [8] was “inactive” in each case. Further, the Potency result in assay [9] was “inactive”. The max response in assay [3] was 1.59% (inactive) and -6.52% (inactive).
Take `Cc1cccc(N=Nc2ccc(N(C)C)cc2)c1`: the Potency entry in assay [1], in assay [4], in [5], in [6], in assay [7] and in assay [8] was “inactive” throughout. Besides, the Potency result in assay [9] is “inactive”.
Take `OC(c1ccc(Cl)cc1)(c1cncnc1)c1ccccc1Cl` (centres undefined): the Potency in assay [1] is 19.8 µM (active) and inactive; in assay [2], 11.2 µM (active); in assay [3], 5.59 µM (active) and 27.5 µM (active); in assay [5] it was 49.8 µM (active) and inactive; in assay [6], 17.7 µM (active) and inactive; in assay [8] it was 17.7 µM (active) and inactive. In [9], the Potency entry is “inactive”.
Consider `C[C@]12CC[C@H]3[C@@H](CCC4=CC(=O)CC[C@@H]43)[C@@H]1CC[C@@H]2O`, for which the Potency entry in [1], in [2], in assay [4], in [5], in assay [6] and in assay [8] was “inactive” in each case. The Potency result in [9] was “inactive”. Further, in assay [3], the max response is -22.5% (inactive).
With `COc1ccc(CO)cc1`, the Potency entry in [1], in assay [2], in assay [4], in [5], in assay [7] and in assay [8] was “inactive” each time. Besides, in assay [9], the Potency result was “inactive”. Besides, the max response in assay [3] was 11.4% (inactive) and -15.8% (inactive).
Consider `Nc1ccc([N+](=O)[O-])cc1N`, for which the Potency result in [1], in assay [2], in [4], in assay [5], in assay [6] and in assay [8] was “inactive” throughout. Also, the Potency entry in [9] was “inactive”. Besides, the max response in assay [3] is 0.0622% (inactive) and -18.5% (inactive).
Regarding `CC(C)CON=O`, the Potency entry in [1], in [2], in [4], in assay [5], in assay [6] and in assay [7] was “inactive” in each case. The Potency result in [8] and in assay [9] was “inactive” each time. The max response in assay [3] was 8.89% (inactive) and 0.247% (inactive).
As for `S=c1[nH]c2ccccc2[nH]1`, the Potency entry in [1], in [2], in assay [4], in [6] and in [9] was “inactive” each time. Further, in [3], the max response was 4.47% (inactive) and 4.64% (inactive). In addition, the Potency entry was “inactive and 21.9 µM (active)” in assay [5]; “inactive and 21.9 µM (active)” in [7]; “inactive and 21.9 µM (active)” in assay [8].
Take `CCCCSP(=O)(SCCCC)SCCCC`: the Potency result in assay [1], in assay [2], in assay [4], in assay [5], in [7] and in [8] was “inactive” throughout. The Potency entry in assay [9] is “inactive”. The max response in assay [3] was -17.8% (inactive) and -14.6% (inactive).
With `COP(=S)(OC)SCn1nnc2ccccc2c1=O`, the Potency result in assay [1], in assay [10], in [4], in [5], in assay [7] and in assay [8] was “inactive” in each case. Besides, the Potency result in [9] was “inactive”. The Potency in assay [3] is 48 µM (active).
Turning to `CCCCCCCCCc1ccc(O)cc1`, the Potency in assay [1] is 44.1 µM (active) and inactive; in assay [2] it was 6.99 µM (active) and 4.36 µM (active); in assay [3] it was 11.1 µM (active) and 6.92 µM (active); in assay [5], 39.3 µM (active); in assay [7], 44.1 µM (active) and 38.9 µM (active); in [8], 24.8 µM (active). Also, the Potency entry in assay [6] and in assay [9] was “inactive” in each case.
